Some test systems named below: SR leukemia; RPMI-8226 leukemia; OVCAR-8 ovarian; OVCAR-5 ovarian; OVCAR-4 ovarian; SK-OV-3 ovarian; IGROV1 ovarian; OVCAR-3 ovarian; HS 578T breast; NCI/ADR-RES ovarian; T-47D breast; BT-549 breast; MDA-MB-435 melanoma; SW-620 colon; MCF7 breast; HCT-116 colon; HCC-2998 colon; KM12 colon.
Common to all, as to experiment: NCI-60 one-dose screen, 48 h (100 = growth as untreated, 0 = no growth, -100 = all killed)
What all share (details): 10 µM unless noted

The panel holds about 83,000 compounds, 20% with a hit somewhere; the sample as a whole holds those more often.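 In brief: 96-well plates, 48 h treatment, single concentration, percent growth endpoint.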 Unmarked numbers belong to inactive results. The source made the active and inactive calls. Rule for the calls: active = growth percent below 10; inactive = the rest.

As for `COC(=O)/C=C1/CCCCC1(C)C(=O)OC` (centres undefined), the growth in the experiment with SR leukemia is 92.8%; in the experiment with RPMI-8226 leukemia it was 101%; in the experiment on OVCAR-8 ovarian, 98.4%; with OVCAR-5 ovarian it was 118%; with OVCAR-4 ovarian, 103%; with SK-OV-3 ovarian, 110%. For the same compound, the growth was 107% with IGROV1 ovarian; 118% with OVCAR-3 ovarian; 105% in the experiment with HS 578T breast; 111% with NCI/ADR-RES ovarian; 110% with T-47D breast; 89.8% with BT-549 breast. For the same compound, the growth in the experiment with MDA-MB-435 melanoma is 103%; in the experiment on SW-620 colon, 106%; with MCF7 breast, 106%; in the experiment on HCT-116 colon, 95.7%; in the experiment on HCC-2998 colon, 119%; in the experiment with KM12 colon, 107%.
As to `Cc1cc2c(-c3nc4ccccc4n3C)c(O)c(O)cc2c(O)c1-c1c(C)cc2c(-c3nc4ccccc4n3C)c(O)c(O)cc2c1O`, the growth in the experiment on SR leukemia was 56.4%; in the experiment on RPMI-8226 leukemia, 24.4%; with OVCAR-8 ovarian, 32.1%; in the experiment on OVCAR-5 ovarian, 58.1%; in the experiment on OVCAR-4 ovarian, 70.1%; in the experiment on SK-OV-3 ovarian, 83.2%. The growth is 89.7% in the experiment with IGROV1 ovarian; 71.3% in the experiment with OVCAR-3 ovarian; 28.4% in the experiment with HS 578T breast; 102% in the experiment with NCI/ADR-RES ovarian; 19.3% in the experiment with T-47D breast; 20% in the experiment on BT-549 breast. Besides, the growth in the experiment with MDA-MB-435 melanoma is 34.2%; with SW-620 colon, 54.3%; with MCF7 breast it was 19.6%; in the experiment with HCT-116 colon it was 7.37% (active); in the experiment with HCC-2998 colon, 66.5%; with KM12 colon, 24.7%.
With `O=C(/C=C/c1c[nH]c2ccccc12)c1cc2ccccc2o1`, the growth with SR leukemia was 41.1%; in the experiment with RPMI-8226 leukemia it was 60.1%; in the experiment with OVCAR-8 ovarian it was 99.3%; in the experiment with OVCAR-5 ovarian, 101%; with OVCAR-4 ovarian it was 101%; in the experiment on SK-OV-3 ovarian it was 103%. In addition, the growth in the experiment on IGROV1 ovarian was 88.2%; in the experiment on OVCAR-3 ovarian it was 93.3%; in the experiment with HS 578T breast, 100%; with NCI/ADR-RES ovarian, 99.9%; in the experiment on T-47D breast, 82.8%; in the experiment with BT-549 breast it was 79.6%. The growth is 92.1% with MDA-MB-435 melanoma; 95.2% with SW-620 colon; 65.9% in the experiment on MCF7 breast; 62% with HCT-116 colon; 105% in the experiment with HCC-2998 colon; 75.7% with KM12 colon.
For `CCC(CCCN1C(=O)c2ccccc2C1=O)Nc1cc(OC)cc2cccnc12` (centres undefined), the growth is 73.5% in the experiment on SR leukemia; 102% in the experiment on RPMI-8226 leukemia; 96.1% in the experiment with OVCAR-8 ovarian; 89.6% in the experiment with OVCAR-5 ovarian; 39.9% with OVCAR-4 ovarian; 107% with SK-OV-3 ovarian. Besides, the growth is -7.61% (active) in the experiment with IGROV1 ovarian; 106% with OVCAR-3 ovarian; 84.5% with HS 578T breast; 99.5% in the experiment on NCI/ADR-RES ovarian; 66.3% in the experiment with T-47D breast; 92.9% with BT-549 breast. Also, the growth was 105% in the experiment with MDA-MB-435 melanoma; 95% in the experiment on SW-620 colon; 20.8% in the experiment on MCF7 breast; 105% with HCT-116 colon; 147% in the experiment with HCC-2998 colon; 110% in the experiment on KM12 colon.
For the compound `N=C(N)c1ccc(-c2ccc(-c3cc(Cl)cc(Cl)c3)s2)cc1`, the growth with SR leukemia was -16.6% (active); with RPMI-8226 leukemia it was -48.9% (active); with OVCAR-8 ovarian, -12.5% (active); in the experiment with OVCAR-5 ovarian, -78.3% (active); with OVCAR-4 ovarian, -66.1% (active); in the experiment with SK-OV-3 ovarian, -78.6% (active). Moreover, the growth in the experiment on IGROV1 ovarian was -73.8% (active); with OVCAR-3 ovarian it was -83.4% (active); in the experiment with HS 578T breast, -46.8% (active); with NCI/ADR-RES ovarian it was -47.4% (active); in the experiment on T-47D breast, -54% (active); with BT-549 breast it was -45.7% (active). Besides, the growth in the experiment with MDA-MB-435 melanoma is -90.2% (active); in the experiment with SW-620 colon it was -70.9% (active); in the experiment with MCF7 breast it was -72.5% (active); in the experiment on HCT-116 colon, -78.7% (active); in the experiment on HCC-2998 colon it was -65.2% (active); in the experiment with KM12 colon it was -77.4% (active).
Regarding `CCOC(=O)C1=C(C(F)(F)F)NC(=S)NC1CN1C(=O)c2ccccc2C1=O` (centres undefined), the growth in the experiment with SR leukemia is -89% (active); in the experiment on RPMI-8226 leukemia it was 68.5%; in the experiment with OVCAR-8 ovarian, 116%; in the experiment with OVCAR-5 ovarian it was 95.7%; in the experiment on OVCAR-4 ovarian it was 117%; in the experiment on SK-OV-3 ovarian, 117%. Besides, the growth in the experiment on IGROV1 ovarian is 104%; in the experiment on OVCAR-3 ovarian, 108%; in the experiment on HS 578T breast, 109%; with NCI/ADR-RES ovarian, 112%; in the experiment on T-47D breast, 107%; with BT-549 breast it was 118%. The growth is 118% with MDA-MB-435 melanoma; 93.1% with SW-620 colon; 88.4% in the experiment on MCF7 breast; 103% in the experiment with HCT-116 colon; 63.3% in the experiment on HCC-2998 colon; 111% in the experiment on KM12 colon.
As for `COc1cc2ncnc(-n3ncc4cc(NC(=O)Nc5ccc(Cl)c(C)c5)ccc43)c2cc1OC`, the growth in the experiment with SR leukemia was 71.5%; in the experiment with RPMI-8226 leukemia, 96.8%; in the experiment with OVCAR-8 ovarian it was 110%; in the experiment with OVCAR-5 ovarian, 109%; in the experiment on OVCAR-4 ovarian, 98.3%; with SK-OV-3 ovarian, 119%. In addition, the growth in the experiment on IGROV1 ovarian was 96.2%; in the experiment on OVCAR-3 ovarian, 107%; in the experiment on HS 578T breast it was 75.9%; in the experiment on NCI/ADR-RES ovarian, 98.7%; in the experiment with T-47D breast it was 72%; with BT-549 breast, 89.7%. Besides, the growth with MDA-MB-435 melanoma was 93.8%; in the experiment with SW-620 colon, 120%; in the experiment with MCF7 breast, 72.7%; with HCT-116 colon, 81.5%; with HCC-2998 colon, 100%; with KM12 colon, 25.8%.
Take `COc1ccc(-c2nc(N)n(C(=S)Nc3ccccc3)n2)cc1`: the growth was 90.8% with SR leukemia; 99% in the experiment with RPMI-8226 leukemia; 97.8% in the experiment on OVCAR-8 ovarian; 111% with OVCAR-5 ovarian; 109% with OVCAR-4 ovarian; 94.7% in the experiment with SK-OV-3 ovarian. The growth with IGROV1 ovarian was 99.4%; with OVCAR-3 ovarian, 103%; in the experiment with HS 578T breast, 87.2%; with NCI/ADR-RES ovarian it was 102%; in the experiment with T-47D breast, 84.8%; with BT-549 breast, 102%. Moreover, the growth with MDA-MB-435 melanoma was 107%; in the experiment on SW-620 colon it was 99%; in the experiment on MCF7 breast it was 89.1%; in the experiment on HCT-116 colon, 98.3%; with HCC-2998 colon, 107%; in the experiment on KM12 colon, 95.5%.

(Values after PubChem BioAssay (NCI).)
